The results in this text go back to PubChem BioAssay (NCI).

Compounds without any hit were thinned out: in the full panel of roughly 83,000, 20% have a hit.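 Treatment: one concentration, 48 hours, 96-well format. Scoring: percent growth, with anything below 10 considered active.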 A number with no mark means an inactive call. Calls of active or inactive are those of the source.

Assay in all cases: NCI-60 one-dose screen, 48 h (100 = growth as untreated, 0 = no growth, -100 = all killed)
Common to all, as to conditions: 10 µM unless noted

Assay [1] concerns HCT-15 colon.
Assay [2] concerns HT29 colon.
In assay [3] the test system is SNB-75 CNS.
The subject of assay [4] is SNB-19 CNS.
In assay [5] the test system is U251 CNS.
Assay [6] concerns PC-3 prostate.
Assay [7] deals with SK-MEL-5 melanoma.
Assay [8] relates to UACC-62 melanoma.
Assay [9] relates to LOX IMVI melanoma.
The test system of assay [10] is SK-MEL-28 melanoma.
For assay [11], the system named is SK-MEL-2 melanoma.
Assay [12] concerns EKVX NSCLC.
Assay [13] has as its system SN12C renal.
For assay [14], the system named is UO-31 renal.
The subject of assay [15] is TK-10 renal.
The test system of assay [16] is ACHN renal.
Assay [17] deals with CAKI-1 renal.
Assay [18] relates to A498 renal.
Assay [19] concerns CCRF-CEM leukemia.
Assay [20] concerns MOLT-4 leukemia.

On to `Cc1ccccc1N1CCN(C2=C(Cl)C(=O)c3ncccc3C2=O)CC1`, for which the growth is 4.38% (active) in assay [1]; 94.9% in [2]; 82.6% in assay [3]; 74.9% in assay [4]; 71.3% in assay [5]; 66.1% in [6]. Further, the growth is 88.8% in assay [7]; 66.2% in assay [8]; 1.19% (active) in assay [9]; 35.9% in assay [10]; 81.1% in assay [11]; 95.4% in assay [12]. For the same compound, the growth in assay [13] is 70.1%; in assay [14], 2.66% (active); in assay [15], 68.7%; in assay [16], -22.6% (active); in assay [17], 25.4%; in assay [18] it was 111%. In addition, the growth was 0.314% (active) in [19] and 10.4% in assay [20].
On to `O=S(=O)(Oc1ccc(-c2cn3ccoc3n2)cc1)c1cccc(C(F)(F)F)c1`, for which the growth was 95.6% in assay [1]; 103% in assay [2]; 96.3% in assay [3]; 95.2% in [4]; 101% in assay [5]; 95.2% in [6]. In addition, the growth in assay [7] is 96.1%; in [8], 86.5%; in [9], 94.7%; in assay [10], 106%; in assay [11] it was 104%; in assay [12], 102%. In addition, the growth is 96.2% in assay [13]; 93.1% in [14]; 85.4% in assay [15]; 102% in assay [16]; 86.9% in assay [17]; 88.8% in assay [18]. The growth in [19] was 106%; in [20] it was 103%.
Turning to `COC(=O)CCSC1=C(C)C(=O)c2ccccc2C1=O`, the growth is 58.5% in assay [1]; 110% in [2]; 89.6% in assay [3]; 96.5% in assay [4]; 85.1% in assay [5]; 72.6% in assay [6]. Besides, the growth in assay [7] is 84.2%; in assay [8], 70.9%; in assay [9], 52.2%; in assay [10] it was 106%; in assay [11], 107%; in assay [12], 74.2%. For the same compound, the growth is 92.5% in assay [13]; 64.6% in assay [14]; 162% in [15]; 82.6% in [16]; 80.4% in assay [17]; 116% in [18]. For the same compound, the growth was 45.7% in assay [19] and 31.8% in [20].
Take `O=C(CSc1nc2ccccc2c(=O)n1-c1ccc(S(=O)(=O)Nc2ccc(Cl)nn2)cc1)Nc1ccc(S(=O)(=O)Nc2ccc(Cl)nn2)cc1`: the growth in [1] was 100%; in [2], 106%; in assay [3], 96.1%; in [4], 101%; in assay [5] it was 102%; in [6], 100%. The growth is 97.2% in assay [7]; 94% in assay [8]; 90.4% in assay [9]; 106% in assay [10]; 120% in [11]; 99.8% in [12]. Moreover, the growth in [13] is 106%; in [14] it was 87.9%; in [15], 106%; in assay [16], 98.2%; in assay [17], 91.9%; in assay [18], 104%. In addition, the growth is 101% in assay [19] and 97.6% in [20].
For the compound `CC1=C(C)C(=O)C(Nc2cccc(C(F)(F)F)c2)=C(Br)C1=O`, the growth in assay [1] is 82.7%; in assay [2], 106%; in [3], 62.2%; in [4] it was 91.1%; in assay [5], 87.4%; in assay [6], 71%. The growth is 81.3% in assay [7]; 80.8% in [8]; 6.64% (active) in [9]; 105% in assay [10]; 104% in [11]; 72.9% in [12]. Also, the growth in [13] was 97.1%; in [14] it was 79.1%; in assay [15], 157%; in assay [16], 72.3%; in assay [17], 94.3%; in assay [18] it was 86.4%. The values for the growth in assay [19] and in assay [20] were -0.578% (active) and -6.02% (active), respectively.
Regarding `Fc1ccc2nc(-c3cnn4cccnc34)sc2c1`, the growth in [1] was 76.9%; in [2], 97.9%; in assay [3], 68.5%; in assay [4], 82.1%; in assay [5], 75.8%; in assay [6], 84.3%. Besides, the growth in [7] was 90%; in assay [8], 75.4%; in assay [9], 92.9%; in assay [10] it was 117%; in [11], 119%; in assay [12], 61.8%. In addition, the growth was 90.2% in assay [13]; 46.8% in [14]; 123% in [15]; 78.9% in assay [16]; 68.9% in [17]; 89.7% in assay [18]. Besides, the growth in assay [19] was 102%; in [20], 80.3%.
As for `CN1CCN(c2ccc(C(=O)/C=C/c3cc(F)cc(C(F)(F)F)c3)cc2)CC1`, the growth was 27.5% in assay [1]; 15.9% in [2]; 59.9% in [3]; 81.7% in assay [4]; 51.4% in [5]; 60.2% in [6]. Further, the growth is 71.3% in [7]; 82.8% in [8]; 7.73% (active) in [9]; 96.3% in [10]; 117% in assay [11]; 88.9% in assay [12]. The growth is 75.7% in assay [13]; 53.3% in [14]; 144% in [15]; 67.9% in [16]; 51.5% in assay [17]; 96.9% in [18]. For the same compound, the growth in assay [19] is 14.1%; in assay [20] it was 46.8%.
`C#CCOc1cccc(/C(N)=N/C(N)=N/c2nc3ccccc3s2)c1`: the growth in assay [1] is 57.4%; in [2], 108%; in assay [3], 109%; in assay [4], 95.5%; in assay [5], 84.9%; in assay [6] it was 69.8%. Further, the growth in assay [7] is 95.3%; in assay [8], 92.3%; in [9] it was -1.89% (active); in assay [10], 115%; in [11], 103%; in assay [12], 73.8%. Moreover, the growth in assay [13] was 66%; in assay [14] it was 91.8%; in [15], 148%; in assay [16] it was 81.4%; in [17], 73.5%; in assay [18] it was 122%. In addition, the values for the growth in assay [19] and in [20] were 76.5% and 71.8%, respectively.
